Source: PubChem
A selection: hits, their analogues and other compounds. The true share with any hit is near 17%.
TDP1 block: qHTS Assay for Inhibitors of Tyrosyl-DNA Phosphodiesterase (TDP1) | recombinant TDP1, AlphaScreen DNA substrate cleavage | Potency, µM (titrated, usually from 130 µM), for inactives: at the highest dose activity change, negative = inhibition, usual class: inhibitors | Tyrosyl-DNA phosphodiesterase 1 (Homo sapiens), Q9NUW8 | 0.28% of 350,000 active; further: on the % scale 0 is the no-effect control and ±100 the full control effect; nearly all actives have a fitted effect of over 40% in size
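Recombinant human Tdp1 (E. coli-expressed, 1 nM final) preincubated with compounds 15 min at room temperature, then 5'-biotin/3'-phosphotyrosine-FITC DNA substrate (15 nM final) added for 5 min. AlphaScreen beads (10 ug/ml final) added 10 min; cleavage lowers signal.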
TDP1 cell noCPT: qHTS for Inhibitors of human tyrosyl-DNA phosphodiesterase 1 (TDP1): qHTS in cells in absence of CPT | DT40 Tdp1-/- hTDP1 cells, no CPT, ATP luminescence, 48 h | Potency, µM (top dose mostly 46.2 µM), inactives show at the top dose activity change, negative = growth inhibition, actives largely listed as inhibitors | 15% of 420,000 active; further: on the % scale 0 is the no-effect control and ±100 the full control effect; nearly all actives have a fitted effect of over 55% in size
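No-CPT arm: Tdp1-/-;hTDP1 DT40 cells (400/well) plus compounds, incubated ≥48 hr at 37 °C. Readout CellTiter-Glo luminescence.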
ClpP mod: qHTS Assay for Activators of ClpP. purified B. subtilis ClpP, FRET peptide cleavage, 20 min. Potency, µM (top dose mostly 57.5 µM), for the others: at the highest dose activity change, negative = active. 1.9% of 340,000 active; active means well fitted falling curve with a large enough effect; inconclusive means small, poorly fitted or top-dose-only effect; inactive means no such curve, though single readings can be large or run the other way; further: the source files actives as falling curves though it sought activators and does not explain the sign; nearly all actives have a fitted effect of over 65% in size
Target sequence (P80244 whole entry, looked up): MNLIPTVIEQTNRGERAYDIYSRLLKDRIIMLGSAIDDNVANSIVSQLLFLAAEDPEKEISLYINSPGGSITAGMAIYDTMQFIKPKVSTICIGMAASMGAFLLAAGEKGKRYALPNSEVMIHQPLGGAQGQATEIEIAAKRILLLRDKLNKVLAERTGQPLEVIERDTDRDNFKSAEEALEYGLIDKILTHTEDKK
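ClpP 10 microg/mL final, pH 8 Tris/KCl buffer with BSA, glycerol, Tween-20; compound pinned in; FRET-FV substrate; RT 20 min; Ex320/Em430; ΔFRET vs ADEP 5.8 microM, DMSO, no enzyme.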
DT40 TDP1 CPT: qHTS for Inhibitors of human tyrosyl-DNA phosphodiesterase 1 (TDP1): qHTS in cells in presence of CPT. chicken DT40 Tdp1-/-;hTDP1 cells + 20 nM CPT, ATP luminescence, 48 h. Potency, µM (top dose mostly 46.2 µM), inactives show at the highest dose activity change, negative = growth inhibition, most hits filed as inhibitors. 12% of 420,000 active. AID 686979, 2013; further: on the % scale 0 is the no-effect control and ±100 the full control effect; nearly all actives have a fitted effect of over 55% in size
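Chicken DT40 Tdp1-/- cells stably complemented with human TDP1 were seeded at 400 cells/well in medium containing 20 nM camptothecin, exposed to pin-transferred compounds, and grown at 37 °C for at least 48 hr. Viability was read as ATP luminescence.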
* marks the source's active call; other numbers are inactive results; ! = a repeat was not active; [ ] = remark or other dose. Unless noted, the call rests on the fitted dose curve; in most records, active means well fitted curve in the direction sought with a large enough effect; inconclusive means small, poorly fitted or top-dose-only effect, or another doubt; inactive means no such curve, though single readings can be large; an effect the other way counts as inactive or inconclusive. Potency means the concentration at half of the fitted maximal effect.

How did CCNc1ncc2nc(-c3cn(C)c4ccccc34)c(=O)n(-c3ccccc3)c2n1 do in these assays?
TDP1 cell noCPT: -4.6%; DT40 TDP1 CPT: 4.5%

What do the screens show for `CN(C)Cc1csc(Nc2ccc(C(F)(F)F)cn2)n1`?
TDP1 cell noCPT: -83.7%; ClpP mod: -6.7%; DT40 TDP1 CPT: 25.9µM*

Results for CCCNC(=O)CCc1c(C)nc2nc(CNC(=O)c3ccccc3)nn2c1C ?
TDP1 block: 2.5%; TDP1 cell noCPT: -4.0%; ClpP mod: -0.1%; DT40 TDP1 CPT: 13.8%

How did COC(=O)[C@@]1(Cc2ccc(F)cc2)[C@H]2c3cc(C(=O)N4CCCC4)n(CCc4ccc(O)c(O)c4)c3C[C@H]2CN1C(=O)c1ccccc1 do in these assays?
TDP1 block: 3.9%

How did N#Cc1nc(-c2ccc(OCc3ccc(Cl)cc3)cc2)oc1N1CCC(C(N)=O)CC1 do in these assays?
TDP1 block: 1.0%; TDP1 cell noCPT: -11.3%; ClpP mod: 5.01µM*!; DT40 TDP1 CPT: -18.2%

Results for CC1=C(C(=O)N(C(C)C)C(C)C)CC(CC(=O)NCCc2ccccn2)C(=O)N1Cc1ccc(F)cc1 (stereo not given) ?
TDP1 cell noCPT: 1.1%; ClpP mod: -3.5%; DT40 TDP1 CPT: 0.9%

Results for CCOc1ccccc1NC(=O)Cn1c(=O)n(CCCCC(=O)NCCCOC)c(=O)c2ccccc21 ?
TDP1 block: -0.9%; TDP1 cell noCPT: -16.0%; ClpP mod: 0.5%; DT40 TDP1 CPT: -13.2%

What do the screens show for `COC(=O)C1=C(C)N(Cc2ccccc2)C(=NCCCCO)N[C@H]1c1cccc(C(F)(F)F)c1`?
TDP1 block: 0.0%; TDP1 cell noCPT: inconclusive; ClpP mod: -1.7%; DT40 TDP1 CPT: 23.1µM*

Results for O=C(c1ccc(Cn2cc([N+](=O)[O-])cn2)o1)N1N=C(C(F)F)CC1(O)C(F)F (stereo not given) ?
TDP1 block: 3.8%; TDP1 cell noCPT: -6.4%; ClpP mod: 0.9%; DT40 TDP1 CPT: 2.0%

Results for CCOC(=O)/C=C/c1cc(F)c(S(=O)(=O)N2CCN(S(=O)(=O)c3ccc4c(c3)OCCO4)CC2)cc1F ?
TDP1 block: 1.0%

Results for CC(C)C[C@H]1CN=C(Nc2ccccc2)N1CCCCc1ccccc1 ?
TDP1 cell noCPT: inconclusive; ClpP mod: 0.8%; DT40 TDP1 CPT: 25.9µM*

How did Cc1cccc(NC(=O)CSc2nc3c(oc4ccccc43)c(=O)n2-c2ccccc2)c1C do in these assays?
TDP1 block: 2.9%; TDP1 cell noCPT: 20.6µM*; ClpP mod: -7.4%; DT40 TDP1 CPT: inconclusive

How did N#Cc1c(NC(=O)CS(=O)(=O)c2ccc(Cl)cc2)sc2c1CCCCC2 do in these assays?
TDP1 block: 0.0%; TDP1 cell noCPT: inconclusive; ClpP mod: -2.9%; DT40 TDP1 CPT: inconclusive

Results for Cc1cccn2c(=O)c3cc(C(N)=S)c(=N)n(CCCOC(C)C)c3nc12 ?
TDP1 block: 5.1%; TDP1 cell noCPT: inconclusive; ClpP mod: 15.8µM*; DT40 TDP1 CPT: inconclusive

What do the screens show for `CN1CCN(c2ccc([N+](=O)[O-])cc2NC(=O)c2ccco2)CC1`?
TDP1 block: 1.6%; TDP1 cell noCPT: -19.0%; ClpP mod: 0.4%; DT40 TDP1 CPT: -25.2%

How did CC1(C(=O)Nc2cnc3ccccc3c2)CCN1C(=O)CC(c1ccccc1)c1ccccc1 (stereo not given) do in these assays?
TDP1 cell noCPT: 16.4µM*; ClpP mod: -5.3%; DT40 TDP1 CPT: inconclusive

What do the screens show for `COc1ccc(-c2csc(NC(=O)c3c(C)noc3C)n2)cc1`?
TDP1 block: 1.9%; TDP1 cell noCPT: 23.1µM*; ClpP mod: -7.2%; DT40 TDP1 CPT: 14.6µM*

Results for COc1cccc(N2CCN(C(=O)c3ccc(OC)c(S(=O)(=O)NC4CC4)c3)CC2)c1 ?
TDP1 cell noCPT: 16.4µM*; ClpP mod: 0.2%; DT40 TDP1 CPT: inconclusive

Results for O=C(N/N=C/c1ccc(N2CCOCC2)c([N+](=O)[O-])c1)c1ccc(F)cc1 ?
TDP1 block: 3.0%; TDP1 cell noCPT: inconclusive; ClpP mod: -1.4%; DT40 TDP1 CPT: -28.7%

Results for COc1ccc(NC(=O)CN(C)C(=O)Cc2c(C)nc3ccccc3c2C)cc1 ?
TDP1 block: 3.6%; TDP1 cell noCPT: inconclusive; DT40 TDP1 CPT: inconclusive

Results for Cc1cccc(N2C(=O)CSC23C(=O)N(Cc2cccc(C(F)(F)F)c2)c2ccccc23)c1 (stereo not given) ?
TDP1 block: 1.1%; TDP1 cell noCPT: 16.4µM*; ClpP mod: -1.6%; DT40 TDP1 CPT: 18.4µM*

How did Cc1ccc2cc3cc(C(=O)N4CCN(c5cccc(C(F)(F)F)c5)CC4)sc3nc2c1 do in these assays?
TDP1 block: 2.1%[12.3 µM]; TDP1 cell noCPT: 7.2%; ClpP mod: -4.7%; DT40 TDP1 CPT: 2.4%

How did Cc1cccc(-c2nnc(-c3cccc(NC(=O)Cc4cccs4)c3)o2)c1 do in these assays?
TDP1 block: 5.0%; TDP1 cell noCPT: 14.6µM*; ClpP mod: inconclusive; DT40 TDP1 CPT: 18.4µM*

How did CCOC(=O)N1CCc2c(sc3c2c(=O)n(Cc2ccccc2)c(=O)n3CC(=O)Nc2ccc(F)cc2)C1 do in these assays?
TDP1 block: 1.3%; TDP1 cell noCPT: 10.3µM*; ClpP mod: -1.1%; DT40 TDP1 CPT: 5.8µM*

Results for COc1ccc(-c2nn(C)c3sc(C(=O)N4CCN(c5cccc(Cl)c5)CC4)cc23)cc1OC ?
TDP1 block: -2.3%; TDP1 cell noCPT: -72.9%; ClpP mod: 4.5%; DT40 TDP1 CPT: 14.6µM*

How did Nc1cc(S(=O)(=O)N2CCOCC2)ccc1N1CCCCC1 do in these assays?
TDP1 block: 3.6%; TDP1 cell noCPT: inconclusive; DT40 TDP1 CPT: 23.1µM*

What do the screens show for `CCOC(=O)c1cc(C)n(CC2CCC(C(=O)Nc3ccc(C(=O)OC)cc3)CC2)c1C` (stereo not given)?
TDP1 block: 2.8%; TDP1 cell noCPT: 18.4µM*; ClpP mod: 0.4%; DT40 TDP1 CPT: 23.1µM*

Results for COc1cccc(-c2cnc3c(NC(C)=O)cc(-c4ccc(S(C)(=O)=O)cc4)cn23)c1 ?
TDP1 cell noCPT: 23.1µM*; ClpP mod: -15.3%; DT40 TDP1 CPT: inconclusive

How did CC(C)Cn1c(N)c(C(=O)COC(=O)C2CC(=O)N(Cc3ccccc3Cl)C2)c(=O)n(C)c1=O (stereo not given) do in these assays?
TDP1 block: -1.3%; TDP1 cell noCPT: 16.4µM*; DT40 TDP1 CPT: inconclusive

How did CCN1CCOC(=O)C1CC(=O)Nc1ccc(C(C)=O)cc1 (stereo not given) do in these assays?
TDP1 block: -1.9%; TDP1 cell noCPT: 10.3µM*; ClpP mod: -0.5%; DT40 TDP1 CPT: 20.6µM*

How did CCc1cccc(NC(=O)c2cccc3c2C(=O)N(C2CCCCC2)C3)c1 do in these assays?
TDP1 block: 1.3%; TDP1 cell noCPT: 18.4µM*; ClpP mod: -4.2%; DT40 TDP1 CPT: inconclusive

Results for COc1ccccc1NC(=O)Nc1nc(C(N)Cc2ccccc2)cs1 (stereo not given) ?
TDP1 cell noCPT: 18.4µM*; ClpP mod: -4.7%; DT40 TDP1 CPT: 23.1µM*
